{"source": "paper PMC7862700", "about": "“An all-to-all approach to the identification of sequence-specific readers for epigenetic DNA modifications on cytosine”", "test_in_all_cases": "DAPPL (digital affinity profiling via proximity ligation, sequencing); 10 mM Tris-HCl pH 7.5, 50 mM NaCl, 1 mM DTT, 4% glycerol, room temperature, 30 min; GST-TFs on glutathione beads, 16-mer random dsDNA library, 0.1% formaldehyde crosslink after washing; high values mean tight binding", "key": {"[1]": {"biological_target": "T1, FEV (Homo sapiens, UniProt Q99581 1-238)", "T1 sequence": "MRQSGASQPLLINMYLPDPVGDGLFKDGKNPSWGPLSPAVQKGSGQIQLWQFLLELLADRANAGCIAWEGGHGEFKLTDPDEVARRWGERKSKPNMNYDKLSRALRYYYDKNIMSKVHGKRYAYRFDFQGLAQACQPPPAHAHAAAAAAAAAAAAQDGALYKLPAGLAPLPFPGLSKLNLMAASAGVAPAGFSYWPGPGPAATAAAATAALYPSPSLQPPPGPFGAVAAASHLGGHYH", "settings": "protein: recombinant; tags: N-terminal GST; dsDNA, one strand shown", "in_short": "(§1)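 Binding signal is given per hexamer as its read frequency for a factor divided by its frequency in the tag-only sample. GST-fused human transcription factors were expressed in yeast, captured on glutathione beads, barcoded with DNA and pooled with that sample, then incubated with 200 nmole of a 16-mer random double-stranded DNA library in Tris/NaCl/DTT/glycerol buffer for 30 min at room temperature. The pools were then washed, crosslinked, proximity-ligated, amplified by PCR and sequenced on an Illumina NextSeq500.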"}, "[2]": {"biological_target": "ETV5 (Homo sapiens, UniProt P41161 1-510)", "sequence (P41161 whole entry)": "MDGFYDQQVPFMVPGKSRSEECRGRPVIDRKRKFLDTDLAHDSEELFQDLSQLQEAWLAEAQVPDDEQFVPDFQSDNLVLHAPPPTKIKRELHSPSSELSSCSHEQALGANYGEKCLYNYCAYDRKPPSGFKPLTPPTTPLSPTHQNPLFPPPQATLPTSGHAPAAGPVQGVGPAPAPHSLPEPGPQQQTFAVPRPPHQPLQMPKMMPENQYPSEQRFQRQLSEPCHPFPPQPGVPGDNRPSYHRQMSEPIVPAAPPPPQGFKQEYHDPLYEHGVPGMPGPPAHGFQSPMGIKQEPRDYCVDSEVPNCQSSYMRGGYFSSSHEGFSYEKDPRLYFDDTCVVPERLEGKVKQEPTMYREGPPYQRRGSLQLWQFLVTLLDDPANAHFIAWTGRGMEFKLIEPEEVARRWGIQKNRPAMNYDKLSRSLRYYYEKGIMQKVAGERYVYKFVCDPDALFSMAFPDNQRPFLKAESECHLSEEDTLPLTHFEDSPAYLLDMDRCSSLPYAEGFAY", "settings": "protein: recombinant; tags: N-terminal GST; dsDNA, one strand shown", "in_short": "as §1"}, "[3]": {"biological_target": "HSF1 (Homo sapiens, UniProt Q00613 1-529)", "sequence (Q00613 whole entry)": "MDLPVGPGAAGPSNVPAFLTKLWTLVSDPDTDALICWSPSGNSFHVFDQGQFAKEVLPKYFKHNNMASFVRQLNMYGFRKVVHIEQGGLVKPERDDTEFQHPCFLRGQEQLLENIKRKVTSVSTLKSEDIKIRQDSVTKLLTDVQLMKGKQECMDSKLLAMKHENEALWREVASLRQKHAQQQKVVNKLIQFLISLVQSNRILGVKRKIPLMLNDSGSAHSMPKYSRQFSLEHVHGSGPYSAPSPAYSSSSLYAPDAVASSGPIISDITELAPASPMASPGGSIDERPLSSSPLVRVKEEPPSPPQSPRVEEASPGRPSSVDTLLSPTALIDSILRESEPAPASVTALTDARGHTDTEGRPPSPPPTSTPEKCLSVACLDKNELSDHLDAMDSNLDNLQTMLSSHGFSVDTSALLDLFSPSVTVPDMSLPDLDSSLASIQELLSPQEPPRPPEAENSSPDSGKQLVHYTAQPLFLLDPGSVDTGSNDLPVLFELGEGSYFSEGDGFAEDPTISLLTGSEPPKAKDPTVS", "settings": "protein: recombinant; tags: N-terminal GST; chain copies: 3; dsDNA, one strand shown", "in_short": "as §1"}, "[4]": {"biological_target": "T2, SPIC (Homo sapiens, UniProt Q8N5J4 1-248)", "T2 sequence": "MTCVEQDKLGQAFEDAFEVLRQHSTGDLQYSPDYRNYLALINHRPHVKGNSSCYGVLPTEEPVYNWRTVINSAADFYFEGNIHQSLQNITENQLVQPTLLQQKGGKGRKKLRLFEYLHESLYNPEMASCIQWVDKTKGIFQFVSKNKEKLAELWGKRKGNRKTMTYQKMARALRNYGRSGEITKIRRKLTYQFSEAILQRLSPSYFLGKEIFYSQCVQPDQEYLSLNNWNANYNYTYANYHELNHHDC", "settings": "protein: recombinant; tags: N-terminal GST; dsDNA, one strand shown", "in_short": "as §1"}, "[5]": {"biological_target": "ELF4 (Homo sapiens, UniProt Q99607 1-663)", "sequence (Q99607 whole entry)": "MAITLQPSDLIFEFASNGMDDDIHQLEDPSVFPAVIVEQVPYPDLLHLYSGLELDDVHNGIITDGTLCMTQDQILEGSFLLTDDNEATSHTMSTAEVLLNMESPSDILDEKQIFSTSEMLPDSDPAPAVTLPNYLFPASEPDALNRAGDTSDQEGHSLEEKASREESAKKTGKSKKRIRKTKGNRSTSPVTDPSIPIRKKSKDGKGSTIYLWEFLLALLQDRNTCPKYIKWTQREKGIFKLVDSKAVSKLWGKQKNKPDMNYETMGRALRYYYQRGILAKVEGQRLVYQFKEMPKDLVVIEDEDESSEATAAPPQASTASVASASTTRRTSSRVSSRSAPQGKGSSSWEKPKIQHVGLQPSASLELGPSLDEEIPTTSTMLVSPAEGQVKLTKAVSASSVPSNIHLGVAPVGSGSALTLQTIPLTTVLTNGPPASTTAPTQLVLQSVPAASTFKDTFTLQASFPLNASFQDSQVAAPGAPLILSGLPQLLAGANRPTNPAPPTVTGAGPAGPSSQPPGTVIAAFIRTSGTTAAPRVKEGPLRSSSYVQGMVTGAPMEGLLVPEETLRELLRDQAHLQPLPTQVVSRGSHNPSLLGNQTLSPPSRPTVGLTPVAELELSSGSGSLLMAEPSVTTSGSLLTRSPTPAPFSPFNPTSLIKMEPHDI", "settings": "protein: recombinant; tags: N-terminal GST; dsDNA, one strand shown", "in_short": "as §1"}, "[6]": {"biological_target": "T3, ELK4 (Homo sapiens, UniProt P28324-2 1-405)", "T3 sequence": "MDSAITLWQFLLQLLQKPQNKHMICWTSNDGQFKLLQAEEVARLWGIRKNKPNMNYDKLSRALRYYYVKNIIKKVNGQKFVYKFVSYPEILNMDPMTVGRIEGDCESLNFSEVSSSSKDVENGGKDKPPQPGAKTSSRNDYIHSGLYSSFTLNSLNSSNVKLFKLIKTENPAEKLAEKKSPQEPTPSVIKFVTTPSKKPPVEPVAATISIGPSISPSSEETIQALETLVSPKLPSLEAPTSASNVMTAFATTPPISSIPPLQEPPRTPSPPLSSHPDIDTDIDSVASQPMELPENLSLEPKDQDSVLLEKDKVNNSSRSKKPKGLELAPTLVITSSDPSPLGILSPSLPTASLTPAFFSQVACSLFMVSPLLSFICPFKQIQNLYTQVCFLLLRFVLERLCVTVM", "settings": "protein: recombinant; tags: N-terminal GST; dsDNA, one strand shown", "in_short": "as §1"}, "[7]": {"biological_target": "T4, ETV2 (Homo sapiens, UniProt O00321 1-342)", "T4 sequence": "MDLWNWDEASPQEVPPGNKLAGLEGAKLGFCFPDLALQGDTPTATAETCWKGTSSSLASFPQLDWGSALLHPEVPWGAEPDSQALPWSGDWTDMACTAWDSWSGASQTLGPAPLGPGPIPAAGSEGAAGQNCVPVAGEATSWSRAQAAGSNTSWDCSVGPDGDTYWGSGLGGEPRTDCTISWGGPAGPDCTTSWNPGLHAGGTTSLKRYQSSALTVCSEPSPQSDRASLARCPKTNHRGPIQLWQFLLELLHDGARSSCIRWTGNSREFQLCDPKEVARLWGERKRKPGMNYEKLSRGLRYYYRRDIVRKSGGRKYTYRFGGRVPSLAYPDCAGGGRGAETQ", "settings": "protein: recombinant; tags: N-terminal GST; dsDNA, one strand shown", "in_short": "as §1"}, "[8]": {"biological_target": "T5, ELF3 (Homo sapiens, UniProt P78545 1-371)", "T5 sequence": "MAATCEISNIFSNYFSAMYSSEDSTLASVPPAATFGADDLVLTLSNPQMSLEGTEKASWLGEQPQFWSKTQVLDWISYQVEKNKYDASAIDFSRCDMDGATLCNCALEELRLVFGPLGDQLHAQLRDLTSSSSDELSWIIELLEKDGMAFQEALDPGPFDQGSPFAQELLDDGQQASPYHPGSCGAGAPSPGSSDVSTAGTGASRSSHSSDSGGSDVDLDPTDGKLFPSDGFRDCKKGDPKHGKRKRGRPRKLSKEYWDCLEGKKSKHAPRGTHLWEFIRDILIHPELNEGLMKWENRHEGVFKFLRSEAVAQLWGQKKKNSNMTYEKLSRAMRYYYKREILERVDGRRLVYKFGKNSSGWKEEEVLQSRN", "settings": "protein: recombinant; tags: N-terminal GST; dsDNA, one strand shown", "in_short": "as §1"}, "[9]": {"biological_target": "CRX (Homo sapiens, UniProt O43186 1-299)", "sequence (O43186 whole entry)": "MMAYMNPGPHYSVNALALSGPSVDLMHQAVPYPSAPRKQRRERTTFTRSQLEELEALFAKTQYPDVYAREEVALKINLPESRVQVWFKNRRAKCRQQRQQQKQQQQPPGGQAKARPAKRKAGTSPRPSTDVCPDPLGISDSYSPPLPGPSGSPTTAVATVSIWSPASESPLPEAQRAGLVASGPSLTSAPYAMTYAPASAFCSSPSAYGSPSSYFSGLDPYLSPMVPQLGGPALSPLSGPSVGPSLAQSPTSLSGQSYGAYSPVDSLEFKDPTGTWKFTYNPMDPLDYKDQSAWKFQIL", "settings": "protein: recombinant; tags: N-terminal GST; dsDNA, one strand shown", "in_short": "as §1"}}, "data": [{"sequence": "ATTCTT", "values": [{"measurement": "binding signal", "setting": "[1]", "value": "1.4 fold enrichment (6-mer frequency, TF over GST control)"}, {"measurement": "binding signal", "setting": "[2]", "value": "1.4 fold enrichment (6-mer frequency, TF over GST control)"}, {"measurement": "binding signal", "setting": "[3]", "value": "1.99 fold enrichment (6-mer frequency, TF over GST control)"}, {"measurement": "binding signal", "setting": "[4]", "value": "1.56 fold enrichment (6-mer frequency, TF over GST control)"}, {"measurement": "binding signal", "setting": "[5]", "value": "1.47 fold enrichment (6-mer frequency, TF over GST control)"}, {"measurement": "binding signal", "setting": "[6]", "value": "1.51 fold enrichment (6-mer frequency, TF over GST control)"}, {"measurement": "binding signal", "setting": "[7]", "value": "1.37 fold enrichment (6-mer frequency, TF over GST control)"}, {"measurement": "binding signal", "setting": "[8]", "value": "1.45 fold enrichment (6-mer frequency, TF over GST control)"}, {"measurement": "binding signal", "setting": "[9]", "value": "1.77 fold enrichment (6-mer frequency, TF over GST control)"}]}]}
